# Screens (PubChem)
# S1P4 agonist – S1P4 receptor agonists, primary screen, cell-based; Sphingosine 1-phosphate receptor 4 (Homo sapiens), O95977; S1P4-expressing cell line, agonist reporter assay; activation, % at 4.98 µM; hit rate 0.35% among 220,000; in the data active means activation above about 11%
# ROMK mod – ROMK potassium channel modulators, primary screen, cell-based, thallium flux, MLSMR library; hit rate 2% among 130,000; Tet-inducible ROMK, thallium flux fluorescence; actives lie on both sides; B-score at 10 µM; AID 1918, 2009; ATP-sensitive inward rectifier potassium channel 1 (Homo sapiens), P48048;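 active means signal ratio slope over the read window, or its plate-corrected B-score, at least 3 SD from the plate mean, either direction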;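 further: B-score of the F/F0 ratio slope over 7 to 12 s after thallium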
# RAM inhibit – inhibitors of the yeast RAM network, primary screen, dse1pr::URA3 reporter, 5-FOA selection; S. cerevisiae dse1pr::URA3 reporter, 5-FOA growth OD615, 2 d; analog-sensitive cbk1-as2 kinase mutant strain; inhibition, % at 50 µM; hit rate 1.8% among 190,000; AID 868, 2007;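 active means inhibition above a set limit, 3 SD over mean compound inhibition, cut at about 8.4% in these data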;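 further: inhibition rescues growth on 5-FOA so higher OD means more RAM inhibition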
# Cl transport mod – KCC2 cotransporter modulators, thallium flux, primary screen, cell-based, HEK293 KCC2, FluoZin-2 fluorescence, MLSMR. B-score of Tl+ flux slope (higher = more flux/activation; lower = inhibition) at 10 µM. Solute carrier family 12 member 5 (Homo sapiens), Q9H2X9. hit rate 2.2% among 190,000. AID 1456, 2008. KCC2 cells, thallium flux FluoZin-2 fluorescence;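 active means thallium flux slope and its plate-corrected score both differing from the plate sample mean at a set confidence after two filtering rounds, in either direction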;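 further: slope of fluorescence scaled to starting intensity during 10 to 20 s after thallium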
# Target sequence (Q9H2X9 whole entry, looked up): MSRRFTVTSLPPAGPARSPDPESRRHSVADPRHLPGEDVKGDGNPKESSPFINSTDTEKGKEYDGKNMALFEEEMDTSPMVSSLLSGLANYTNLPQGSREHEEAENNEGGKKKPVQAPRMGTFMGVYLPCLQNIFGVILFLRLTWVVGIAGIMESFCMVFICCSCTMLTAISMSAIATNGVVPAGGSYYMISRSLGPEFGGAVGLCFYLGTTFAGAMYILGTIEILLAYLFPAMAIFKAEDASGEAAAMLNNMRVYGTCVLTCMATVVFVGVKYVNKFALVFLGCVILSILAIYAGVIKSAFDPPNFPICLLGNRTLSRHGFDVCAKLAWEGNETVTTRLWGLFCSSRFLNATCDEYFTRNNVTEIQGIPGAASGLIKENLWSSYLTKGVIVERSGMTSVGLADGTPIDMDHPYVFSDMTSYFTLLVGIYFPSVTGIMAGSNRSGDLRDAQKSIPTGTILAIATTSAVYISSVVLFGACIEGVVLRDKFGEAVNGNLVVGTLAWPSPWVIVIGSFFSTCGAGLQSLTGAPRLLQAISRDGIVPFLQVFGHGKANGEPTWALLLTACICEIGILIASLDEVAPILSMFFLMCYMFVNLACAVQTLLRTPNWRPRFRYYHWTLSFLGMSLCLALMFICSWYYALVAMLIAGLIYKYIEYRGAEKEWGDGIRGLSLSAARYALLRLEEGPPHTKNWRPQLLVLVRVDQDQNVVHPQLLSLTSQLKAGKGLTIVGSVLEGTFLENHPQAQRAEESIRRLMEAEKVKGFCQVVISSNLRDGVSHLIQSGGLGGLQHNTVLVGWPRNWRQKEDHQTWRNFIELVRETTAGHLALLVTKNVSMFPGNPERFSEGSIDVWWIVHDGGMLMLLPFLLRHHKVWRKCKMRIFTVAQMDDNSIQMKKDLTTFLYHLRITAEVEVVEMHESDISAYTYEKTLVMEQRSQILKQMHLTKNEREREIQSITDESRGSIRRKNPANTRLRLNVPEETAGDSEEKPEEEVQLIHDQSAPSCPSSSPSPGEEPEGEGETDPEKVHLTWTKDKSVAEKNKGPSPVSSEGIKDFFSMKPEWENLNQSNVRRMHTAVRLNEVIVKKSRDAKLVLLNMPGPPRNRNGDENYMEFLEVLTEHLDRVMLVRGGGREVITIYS
# S1P3 antag – S1P3 receptor antagonists, primary screen, cell-based; CHO S1P3 NFAT-BLA reporter, FRET fluorescence, antagonist mode; inhibition, % at 4.98 µM; hit rate 0.27% among 170,000; AID 485, 2006;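 active means inhibition above the plate cutoff, the mean inhibition of test wells on that plate plus 3 SD, cut at about 28% in these data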;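 further: cells challenged with S1P at its EC80 of 0.8 µM; blue over green emission ratio from cleaved BLA substrate after 4 h stimulation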
# S1P4 antagonist – S1P4 receptor antagonists, primary screen, cell-based. hit rate 0.26% among 220,000. S1P4-expressing cells, antagonist mode, reporter read-out. AID 1510, 2009. inhibition, % at 4.98 µM; in the data active means inhibition above about 29%
# KCC2 secondary – KCC2 modulators in sodium-free buffer, confirmation, cell-based, HEK293 KCC2, thallium flux, secondary assay. hit rate 15% among 3,700. normalised thallium flux (F/F0 slope) at 10 µM. shares compounds with Cl transport mod. AID 1713, 2009. FluoZin2 fluorescence; stronger effect = higher value;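 active means thallium flux slope above the same plate's solvent-only control mean plus 3 SD; inconclusive means the two replicate wells disagree; inactive means no significant difference from solvent-only control wells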
# KCC2 bumet counter – thallium flux persisting under bumetanide in KCC2 cells, confirmation, counter-screen for KCC2 modulator project, cell-based, HEK293 KCC2, FluoZin2, secondary assay 3; shares compounds with Cl transport mod; HEK293-KCC2 + bumetanide/ouabain; stronger effect = higher value; normalized thallium flux at 10 µM; hit rate 49% among 3,700; AID 1714, 2009;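 active means thallium entry rate above the same plate's blocked-transporter control wells by more than 3 SD; inconclusive means the two repeat wells disagree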;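 further: raw slope of fluorescence over initial fluorescence between 10 and 20 s after thallium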
# KCC2 sec2 – KCC2 modulators without ouabain present, confirmation, cell-based, HEK293 KCC2, thallium flux, FluoZin2, secondary assay 2; thallium flux FluoZin2 fluorescence; actives lie on both sides; F/F0 rise rate, 10–20 s post-thallium; normalized thallium flux at 10 µM; AID 1715, 2009; hit rate 23% among 3,700; shares compounds with Cl transport mod;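 active means thallium flux slope more than 3 SD above or below the plate's solvent-only control mean, mostly below; inconclusive means the two repeat wells disagreed; inactive means no significant shift from solvent-only controls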
# HEK293 Tl flux – thallium flux modulation in parental HEK cells, confirmation, counter-screen for KCC2 modulator project, cell-based, counterscreen 1 | shares compounds with Cl transport mod | HEK293 parental cells, thallium flux FluoZin2, ouabain; baseline-ratio fluorescence slope, 10–20 s after thallium | thallium flux rate (normalised fluorescence) at 10 µM | hit rate 46% among 3,700 | AID 1716, 2009;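 active means thallium flux rate significantly above the same plate's solvent-only control wells, beyond their mean plus 3 SD; inconclusive means the two replicate wells gave conflicting results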
# KCC2 retest ouab – KCC2 inhibitors and activators, ouabain retest, confirmation, HEK-KCC2 cells; shares compounds with Cl transport mod; HEK293-KCC2, thallium flux FluoZin2 fluorescence; bidirectional: low = inhibitor, high = activator; hit rate 48% among 3,700; raw Tl+ flux slope (below DMSO = inhibition, above = activation) at 10 µM;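 active means thallium flux slope beyond 3 SD from same-plate DMSO control mean in most replicates, usually higher, sometimes lower; inconclusive means repeat tests gave conflicting results; inactive means no significant difference from controls in most replicates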;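 further: slope of initial-normalized fluorescence between seconds 10 and 20 after thallium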
# HEK293 Tl flux2 – native HEK Tl+ uptake effects, second counter-screen – HEK cells, counterscreen 2, counter-screen for KCC2 modulator project, confirmation. shares compounds with Cl transport mod. HEK293 parental, thallium flux FluoZin-2 fluorescence slope. thallium flux slope at 10 µM. hit rate 33% among 3,700. AID 1718, 2009;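 active means thallium flux slope above the same plate's solvent-control mean plus 3 SD in both duplicate wells; inconclusive means duplicate wells that disagreed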;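 further: run without ouabain in cells lacking the KCC2 cotransporter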
# Numbers stand for hits; . = inactive; ? = inconclusive; / = no result given. Only some compounds are listed: those with a hit (about 5.1% of all), similar ones and a draw of the others.
SMILES,S1P4 agonist,ROMK mod,RAM inhibit,Cl transport mod,S1P3 antag,S1P4 antagonist,KCC2 secondary,KCC2 bumet counter,KCC2 sec2,HEK293 Tl flux,KCC2 retest ouab,HEK293 Tl flux2
CCOC(=O)C1CCN(C(=O)c2cc(C)n(C(C)(C)C)n2)CC1,.,.,/,.,.,.,/,/,/,/,/,/
C=CCn1c(CCC(O)COCCCCC)n[nH]c1=S (stereo unspecified),.,.,/,.,.,.,/,/,/,/,/,/
S=c1[nH]nc(-c2cccs2)n1Cc1ccccc1,.,.,.,.,.,.,/,/,/,/,/,/
COc1ccc(S(=O)(=O)N2c3cc(C)ccc3OCC2C(C)(C)C)cc1 (stereo unspecified),.,/,.,/,/,.,/,/,/,/,/,/
C=C(C)c1cccc(C(C)(C)NC(=O)N2CCC(C(N)=O)CC2)c1,.,.,.,-3.2,.,.,.,?,.,.,.,.
Cc1ccc(/C=N/n2c(-c3cccnc3)n[nH]c2=S)o1,.,/,/,.,.,.,/,/,/,/,/,/
CC(C)C(c1nnnn1Cc1ccco1)N1CCN(c2nc3ccccc3s2)CC1 (stereo unspecified),.,/,.,.,.,.,/,/,/,/,/,/
CCCCCSc1nnc(-c2cc(Br)ccc2N)c(=O)[nH]1,.,.,.,/,.,.,.,?,.,?,?,.
CC(C)COC(=S)Nc1ccccc1,.,/,.,9.3,/,.,.,0.01,.,0.01,?,?
S=C(Nc1ccccc1)Nc1nccs1,.,/,/,138,.,.,0.01,0.084,0.05,0.07,0.069,0.039
O=C(Nc1nnc(-c2ccco2)o1)c1ccc(N2C(=O)CCC2=O)cc1,.,.,.,.,.,.,/,/,/,/,/,/
CS(=O)(=O)C1=NSC2=NC(=O)/C(=C\c3cccn3-c3ccccc3Cl)C(=N)N21,.,.,.,-5.1,.,.,.,.,0.023,0.0053,0.014,?
CCOc1ccc(NC(=S)NC(=O)c2c(Cl)cnn2CC)c([N+](=O)[O-])c1,.,.,.,19,.,.,0.018,0.056,.,0.029,0.044,0.014
Cc1ccc(C(=S)N2CCN(Cc3ccccc3)CC2)cc1,.,.,.,-3.3,.,.,?,.,.,.,0.015,.
O=C(NNc1c(Cl)cncc1Cl)c1sccc1Cl,.,/,/,.,.,.,/,/,/,/,/,/
Cc1sc2nc(-c3cccnc3)nc(Cl)c2c1-c1ccccc1,.,.,.,.,.,.,/,/,/,/,/,/
CCn1cc(C2C(C(=O)Nc3cc(C)ccn3)=C(C)NC3=C2C(=O)CC(C)(C)C3)c(C)n1 (stereo unspecified),.,.,.,.,.,.,/,/,/,/,/,/
O=C(CO/N=C/c1ccccc1OC(F)F)NC1CCCCC1,.,.,.,.,.,.,/,/,/,/,/,/
COC(=O)C1=C(C(=O)OC)C(c2cc(Cl)ccc2O)c2sc(=O)[nH]c2S1 (stereo unspecified),.,/,.,-4.44,/,.,.,.,?,?,0.0138,?
Cc1ccccc1NC1=NC(=S)N(c2ccccc2)C12CCCCC2,.,.,.,57,.,.,0.025,0.16,0.043,0.078,0.11,0.022
CCN(CC)c1c([N+](=O)[O-])ncn1C,.,.,.,/,/,.,.,.,.,?,.,?
FC(F)(F)c1cc(-c2ccco2)nc(N2CCN(Cc3ccccc3)CC2)n1,.,/,.,/,/,.,/,/,/,/,/,/
C=CCN1C(c2ccc(OCC)cc2)=CS/C1=C(\C#N)c1nnc2n1CCCCC2,.,/,.,-5.8,.,.,.,.,0.02,0.0061,0.011,.
COc1cc(/C=C(\C#N)c2ccccn2)cc(OC)c1O,.,/,/,.,.,.,/,/,/,/,/,/
COc1cccc(-c2nnc(NC(=O)c3cccc(F)c3)o2)c1,/,/,/,33.1,.,/,?,0.103,0.0883,0.0854,0.0921,0.0834
SMILES,S1P4 agonist,ROMK mod,RAM inhibit,Cl transport mod,S1P3 antag,S1P4 antagonist,KCC2 secondary,KCC2 bumet counter,KCC2 sec2,HEK293 Tl flux,KCC2 retest ouab,HEK293 Tl flux2
Cc1cc(C(=O)NCc2ccccc2Cl)n(-c2ccccc2)n1,.,.,/,.,.,.,/,/,/,/,/,/
O=C(Nc1nnc(-c2ccc(Cl)s2)o1)C1CCCCC1,.,/,/,5.22,.,.,0.0134,0.0275,.,0.0186,0.0319,0.0121
Cc1cccc(Nc2nnc(SCC(=O)c3ccc(Br)s3)s2)c1C,.,.,.,-4.3,.,.,?,?,0.027,.,0.011,.
Cc1ccc(NC(=O)Cc2ccc(F)cc2)cc1,.,.,.,2.6,/,.,.,.,.,.,.,.
O=C(COC(=O)c1cccc([N+](=O)[O-])c1)c1ccc(OCc2ccccc2)cc1,.,/,.,.,.,.,/,/,/,/,/,/
CCOc1cc(-c2noc(CCCC(N)=O)n2)cc(Br)c1OC,.,.,.,4.5,.,.,.,?,.,.,.,.
N#C/C(=C\c1cccs1)c1nc2ccccc2[nH]1,.,.,.,.,.,.,/,/,/,/,/,/
CCn1ncc(Cl)c1C(=O)NC(=S)Nc1c(C)cc(C)cc1[N+](=O)[O-],.,.,.,85,.,.,0.033,0.15,0.044,0.076,0.072,0.026
CCOCCn1c(CN2CCN(CC)CC2)nc2c1c(=O)n(C)c(=O)n2C,.,.,.,6.3,.,.,.,.,.,.,.,.
CCSc1nnc(NC(=O)c2ccc3ccccc3n2)s1,.,/,.,36,/,.,0.032,0.12,.,0.088,0.072,0.018
CCC(C(=O)NCc1ccco1)N(C(=O)CNS(=O)(=O)c1ccc(C)cc1)c1ccccc1OC (stereo unspecified),.,.,.,/,.,.,/,/,/,/,/,/
